ALR H2O2 inh – inhibitors of human sulfhydryl oxidase ALR. purified ALR, DTT oxidation, H2O2 HRP-luminol luminescence. inhibition, % (concentration not given with the values). 290,000 compounds, 3.8% hits;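 active = mean replicate inhibition above about 79%, with every replicate also reaching it, limit read from the data; inconclusive = only one of the two criteria met; inactive = mean below limit and not every replicate reaching it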
Target sequence (P55789 whole entry, looked up): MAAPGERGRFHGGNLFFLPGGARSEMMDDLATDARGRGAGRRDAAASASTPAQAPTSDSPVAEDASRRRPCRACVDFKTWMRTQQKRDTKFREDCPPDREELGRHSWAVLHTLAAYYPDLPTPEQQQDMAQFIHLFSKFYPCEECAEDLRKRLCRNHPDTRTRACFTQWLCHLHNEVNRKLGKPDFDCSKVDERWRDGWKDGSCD
H9c2 protect – modulators protecting cardiomyocytes from myocardial damage; protection from H2O2 cell death, % at 20 µM; H9c2 cardiomyocytes, H2O2 injury protection, ATPLite, 2 h; AID 588492; 360,000 compounds, 0.63% hits;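 active = compounds giving at least 50% protection of heart cells from peroxide-induced death in the single-dose screen, raw or plate-pattern-corrected value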;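 also: 0% = DMSO wells with peroxide and 100% = DMSO wells without peroxide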
PHOSPHO1 block – PHOSPHO1 (human) inhibition; recombinant PHOSPHO1, absorbance phosphatase assay; 290,000 compounds, 1.1% hits; inhibition, % at 13.3 µM; Q8TCT1; in the data active = inhibition above about 60%
Target sequence (Q8TCT1 whole entry, looked up): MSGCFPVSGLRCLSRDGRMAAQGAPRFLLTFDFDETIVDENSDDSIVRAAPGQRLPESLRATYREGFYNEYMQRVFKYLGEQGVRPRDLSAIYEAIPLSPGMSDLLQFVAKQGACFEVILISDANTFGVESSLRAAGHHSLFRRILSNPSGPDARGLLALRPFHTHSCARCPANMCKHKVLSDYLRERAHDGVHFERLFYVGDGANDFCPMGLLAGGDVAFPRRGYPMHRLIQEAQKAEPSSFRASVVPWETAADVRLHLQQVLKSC
PfGluPho inh – PfG6PD (Plasmodium falciparum) enzyme inhibition. PfGluPho enzyme, NADPH resazurin-diaphorase fluorescence. inhibition, % at 20 µM. 350,000 compounds, 0.78% hits;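 active = inhibition reaching at least a set limit at 20 µM in the primary screen, cut at about 59% in these data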;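 also: 0% = DMSO wells with substrate and 100% = DMSO wells lacking glucose-6-phosphate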
PfM18AAP inh – PfM18AAP enzyme inhibition; inhibition, % at 7.35 µM; 290,000 compounds, 1.2% hits; AID 1822; recombinant PfM18AAP, H-Glu-NHMec fluorogenic cleavage;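 active = inhibition above the campaign mean inhibition over all tested compounds plus 3 SD, cut at about 28% in these data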;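 also: 0% = plate median of test compound wells and 100% = 2 mM ZnCl2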
An asterisk follows results filed as active; ? = inconclusive; nt = no result given. This is a sample that favours compounds with a hit; in the whole collection about 5.6% have one here.

SMILES	ALR H2O2 inh	H9c2 protect	PHOSPHO1 block	PfGluPho inh	PfM18AAP inh
CS(=O)(=O)c1cccc(-c2csc(N3CCC(C(N)=O)CC3)n2)c1	-10.1	-9.7	nt	22.3	nt
N#Cc1c(N)[nH]c(=S)c(C#N)c1-c1ccccc1	56.6	11.5	95.8*	48.1	4.5
O=C(NCC1CC1)c1ccc(Nc2nc3ccc(Br)cc3[nH]2)cc1	97.8*	-15.6	6.2	17.9	-8.6
CCOC(=O)c1cc(C#N)c(SCc2cccc3ccccc23)nc1C	-11.0	-15.0	2.5	0.1	13.8
O=C(Nc1ccc(N2CCCCCC2)cc1)c1ccc[nH]1	99.1*	-21.6	nt	26.8	nt
CC(Sc1nc2ccccc2s1)C(=O)Nc1nnc(C(C)C)s1 (stereo not given)	4.6	-3.0	-6.0	-16.6	-0.4
CCC(Sc1nc2ccc(N)cc2s1)C(=O)Nc1nccs1 (stereo not given)	99.0*	-2.7	54.7	24.2	16.2
CCn1c(CCn2c3ccccc3c3ccccc32)n[nH]c1=S	88.2*	5.9	4.7	35.0	11.0
Cc1cc(=O)[nH]c(N/N=C/c2ccc(N(C)C)cc2)n1	98.9*	-7.0	22.0	-3.0	8.1
CSc1cccc(NC(=O)CNS(=O)(=O)c2ccccc2)c1	-16.5	-3.6	17.6	17.3	-0.2
O=C(c1ccc(CNS(=O)(=O)c2cccc(Cl)c2)cc1)N1CCCCC1	-6.7	-9.9	24.0	-5.2	6.2
COc1cccc(OC)c1C(=O)Nc1ccc(CN2CCCCC2)cc1	nt	-1.9	-6.0	0.7	-0.2
O=C1CCCCC1Sc1nnc(Cc2cccs2)n1CCc1ccccc1 (stereo not given)	13.2	8.7	71.3*	21.4	13.9
COc1cccc2cc(-c3csc(CCn4nc(C)cc4C)n3)c(=O)oc12	97.8*	26.0	-20.1	4.3	4.9
CCn1c(-c2ccc(F)cc2)n[nH]c1=S	-1.1	6.8	-9.8	19.1	3.9
Cc1cc(N/N=C/c2ccc(O)cc2O)nc(N2CCOCC2)n1	96.9*	26.4	21.0	10.6	23.6
O=c1[nH]c(N2CCN(c3ccccc3)CC2)nc2c1CCC2	12.1	50.7*	10.0	-9.5	-0.3
Cc1ccc(N2C(=O)CC(Sc3ncn[nH]3)C2=O)cc1C (stereo not given)	7.9	-26.3	104.7*	12.7	11.0
Cc1cccc(N2CC(C(=O)Nc3ccc(S(=O)(=O)Nc4nccs4)cc3)CC2=O)c1C (stereo not given)	-7.3	-7.2	17.4	13.5	8.1
CCCOc1ccc(-c2nc(=S)[nH][nH]2)cc1	98.6*	0.5	95.4*	52.0	-27.0
CN1c2ccsc2C(O)=C(C(=S)Nc2ccc(F)c(Cl)c2)S1(=O)=O	18.2	-8.1	92.3*	5.9	-5.3
O=C(CCCC1=NS(=O)(=O)c2ccccc2N1)N1CCN(c2ccc(Cl)cc2)CC1	95.9*	7.5	-6.1	-8.9	2.2
COc1ccc(/C=N/Nc2snc(SC)c2C#N)cc1OC	8.4	-2.4	-10.4	1.3	7.6
Cc1ccc(-c2nc(CSCC(=O)NCC3CCCO3)c(C)o2)cc1 (stereo not given)	94.7*	-5.3	19.1	-8.7	-1.5
C=CCn1c(-c2csc(-c3ccccc3)n2)n[nH]c1=S	14.2	-2.8	11.7	10.0	3.6
SMILES	ALR H2O2 inh	H9c2 protect	PHOSPHO1 block	PfGluPho inh	PfM18AAP inh
C=CCn1c(C(CCCC)CC(O)COCCC)n[nH]c1=S (stereo not given)	91.8*	-3.5	23.4	0.2	14.8
COc1cccc(C2C=C(c3ccc(Br)s3)Nc3ncnn32)c1OC (stereo not given)	0.6	5.4	17.6	-27.1	32.0*
CN(C)/C=N/c1sc2c(c1C#N)CCC2	87.2*	3.3	17.3	-5.2	6.8
Cc1ccc(C(=O)Nc2nc3nc(-c4ccccc4)cc(=O)n3[nH]2)cc1	91.7*	4.6	3.2	-31.4	-6.8
C=CCn1c(-c2ccc([N+](=O)[O-])cc2)n[nH]c1=S	17.1	-2.5	25.7	11.4	18.4
CCOc1ccc(-c2nc(CSCC(=O)NCC3CCCO3)c(C)o2)cc1 (stereo not given)	99.5*	-3.8	12.0	-8.4	-1.6
Cn1cnnc1SCC(=O)NNC(=O)c1ccc([N+](=O)[O-])cc1	-9.0	3.5	nt	-6.4	nt
CN(C)c1ccc(CNC(=O)CN(C)S(=O)(=O)c2cccc3cccnc23)cc1	9.3	8.3	-4.5	17.6	8.0
COc1cccc2cc(-c3ccccc3)oc12	1.8	-5.4	nt	-2.8	nt
OC(COC1CCCCC1)CN1CCN(c2ccccc2)CC1 (stereo not given)	91.6*	-1.6	16.5	-3.9	-0.2
C[C@H](NC(=O)c1ncn2c1C(=O)NC[C@@H]2C)C(=O)OC(C)(C)C	nt	7.4	nt	14.2	nt
COc1ccc2[nH]c3c(N4CCN(Cc5ccc6c(c5)OCO6)CC4)ncnc3c2c1	97.4*	-8.2	5.7	0.5	5.7
O=C(O)c1ccc(Nc2nc3ccccc3nc2NS(=O)(=O)c2ccc(F)cc2)cc1	97.6*	-5.6	23.9	-49.8	-14.5
COc1ccc(-c2nc3c(C)cc(Br)cn3c2Cc2cccc(Cl)c2)cc1OC	nt	4.8	nt	nt	nt
CC(C)(C)CC(=O)NCCc1csc(-c2ccccc2)n1	-1.6	-6.5	9.0	-4.0	-6.4
O=C(NCC1CCCO1)c1ccc(N2C(=O)C3CCCCC3C2=O)cc1 (stereo not given)	-4.6	0.7	30.4	-14.6	2.9
O=[N+]([O-])c1ccccc1/C=C/C=N/n1c(-c2ccc(Cl)cc2)n[nH]c1=S	-0.7	-8.6	103.5*	4.2	8.8
Cc1ccc(-c2nnc3n2N=C(c2ccccc2)CS3)cc1	-9.0	-3.7	-0.6	12.6	6.6
CCCCNS(=O)(=O)c1ccc2nc(SCC(=O)Nc3ccccc3)[nH]c2c1	45.4	-5.6	-9.2	-8.4	-7.5
COc1ccccc1OCC(=O)Nc1cc(NC(=O)COc2ccccc2OC)cc(C(=O)O)c1	98.4*	7.0	44.0	-15.0	8.6
CCCNC(=O)C(Cc1ccccc1)NC(=O)c1ccc(C(F)(F)F)cc1 (stereo not given)	-4.7	1.6	nt	-1.8	nt
CN1CCN(CCCNC(=O)Nc2ccc([N+](=O)[O-])cc2)CC1	-12.3	-7.7	19.9	2.8	4.5
Cc1c(Cl)cccc1-n1c(SCC(=O)N2CCC(C(=O)O)CC2)nc2ccccc2c1=O	1.1	2.2	5.0	-18.5	4.4
C=CCOC(=O)C1=C(C)Nc2ncnn2C1c1cc(Br)ccc1F (stereo not given)	-5.0	3.0	44.7	50.3	-6.3
Cc1nnc(NC(=O)CSc2nc3ccccc3o2)s1	9.8	6.6	-47.7	-7.1	5.4
Cc1nc(NC(C)C(=O)O)c2nc(C)oc2n1 (stereo not given)	-23.9	1.5	62.3*	-2.5	1.0
COc1ccc(S(=O)(=O)N/N=C(/C)c2ccncc2)c(OC)c1	81.2*	-7.3	3.4	4.8	5.0

Screens as filed in PubChem BioAssay.
